The values that follow come from ChEMBL document CHEMBL3988442, “University of Dundee, Small-Polar-MMV Screening Library” (2021).

Molecules are shown by their SMILES.

The target in assay [1] is T1, Aspartate--tRNA(Asp/Asn) ligase (Mycobacterium tuberculosis (strain ATCC 25618 / H37Rv)) (UniProt P9WFW3). Note: in the data most compounds retested in dose-response had high values.
T1 sequence (whole entry): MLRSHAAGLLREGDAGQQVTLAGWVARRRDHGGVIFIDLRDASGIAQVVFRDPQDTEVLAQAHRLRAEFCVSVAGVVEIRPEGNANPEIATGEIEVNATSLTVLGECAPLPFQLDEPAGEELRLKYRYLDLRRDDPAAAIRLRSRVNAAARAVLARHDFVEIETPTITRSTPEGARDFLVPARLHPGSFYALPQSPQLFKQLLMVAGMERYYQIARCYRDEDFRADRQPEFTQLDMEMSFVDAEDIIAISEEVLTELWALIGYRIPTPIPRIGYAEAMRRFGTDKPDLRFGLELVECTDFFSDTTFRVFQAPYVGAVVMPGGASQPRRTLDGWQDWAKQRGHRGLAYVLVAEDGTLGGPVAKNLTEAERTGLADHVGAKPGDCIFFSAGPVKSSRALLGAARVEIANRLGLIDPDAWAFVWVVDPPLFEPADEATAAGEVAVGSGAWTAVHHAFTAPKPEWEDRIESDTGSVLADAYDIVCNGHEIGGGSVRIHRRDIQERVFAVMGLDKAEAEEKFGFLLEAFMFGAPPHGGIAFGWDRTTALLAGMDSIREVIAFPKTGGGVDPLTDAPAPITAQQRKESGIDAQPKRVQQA
The experiment in a line: Assay for Asp RNA synthetase-1 from Mycobacterium tuberculosis. Format: functional. Details: scale not given: direction of the effect not stated beside the values. The note with it: 30 µM.

For assay [2], the target named is Shiga toxin 2 (Escherichia coli O157:H7) (UniProt P09385+P09386). The experiment in a line: E. coli 0.157:H7 Shiga Toxin SOP - stx2 screening assay. Format: functional. Details: scale not given: direction of the effect not stated beside the values. The following applies: 30 µM.

For the molecule `O=C(c1ccccn1)N1C[C@@H]2CC[C@H](C1)N(C(=O)CCc1ccsc1)C2`, the Percent Effect in assay [1] is 0.446%; in assay [2], -55.7%.

As to `CC(C)c1ncc2c(n1)CN(Cc1nc(-c3ccoc3)no1)CC2`, the figures for the Percent Effect in assay [1] and in assay [2] were 3.7% and -1.63%, respectively.

As to `CC1CCCN(CC(=O)N2CCC(c3ncc4c(n3)CCNC4)CC2)C1` (stereo unspecified), the Percent Effect in assay [1] is -2.22%; in assay [2] it was -1.44%.

As for `CSCC(CCO)NC(=O)Nc1cc(Br)ccc1C` (stereo unspecified), the Percent Effect in assay [1] was 3.02%; in assay [2], -10.3%.

On to `COCc1cccc(NC(C)C(=O)N(C)Cc2ccccc2)c1` (stereo unspecified), for which the results for the Percent Effect in assay [1] and in assay [2] were -0.212% and -8.1%, respectively.

As to `Cc1cccnc1NCCNC(=O)[C@H]1CNC[C@@H](C(=O)N2CCCC2)C1`, the Percent Effect was -0.342% in assay [1] and -7.88% in assay [2].

Regarding `CC(C)c1cc(NCC(C)N2CCCC2)n2nccc2n1` (stereo unspecified), the Percent Effect was 1.77% in assay [1] and -11.9% in assay [2].

With `Cc1cccc(CN2CCc3nnc(CO)n3CC2)n1`, the Percent Effect in assay [1] is 0.728%; in assay [2], -10.4%.

Consider `Cc1cccc(NC(=O)N2CCCn3cnc(CN4CCCC4)c3C2)c1`, for which the values for the Percent Effect in assay [1] and in assay [2] were -3.25% and -16.8%, respectively.

As for `CN(Cc1ccccc1)C1COC2(CCN(Cc3nccs3)CC2)C1` (stereo unspecified), the Percent Effect in assay [1] is -2.36%; in assay [2] it was -24.7%.

`CSCC[C@H](N)C(=O)NCc1cc2n(n1)CCCN(C1CCCCC1)C2`: the figures for the Percent Effect in assay [1] and in assay [2] were -6.77% and 5.19%, respectively.

On to `CNc1oc(-c2ccc(OC)c(S(=O)(=O)N3CCCCC3)c2)nc1C#N`, for which the values for the Percent Effect in assay [1] and in assay [2] were -1.39% and -28.4%, respectively.

Regarding `Cn1cnc2c1C(COCC1CCOCC1)CN(C(=O)c1ccoc1)C2` (stereo unspecified), the Percent Effect in assay [1] is 2.22%; in assay [2], -11.7%.

As for `CC(=O)c1ccc(OCC(=O)NC(C)CCc2ccco2)cc1` (stereo unspecified), the Percent Effect in assay [1] was 4.56%; in assay [2], -18.5%.

`CSc1ccccc1C(C(=O)O)N1CCN(Cc2ccccn2)CC1` (stereo unspecified): the Percent Effect in assay [1] was -1.38%; in assay [2], 17.4%.

In the case of `O=C(CCn1cnnc1)N1CCCC(c2ncc[nH]2)C1` (stereo unspecified), the Percent Effect in assay [1] is 5.32%; in assay [2], -29.4%.

On to `Clc1ccccc1-c1nc(CNC2CCc3ncnn3C2)cs1` (stereo unspecified), for which the Percent Effect in assay [1] is -0.745%; in assay [2] it was -6.39%.

On to `CCN(CC)C(=O)c1ccn(COc2cc(C)cc(C)c2)n1`, for which the Percent Effect was -7.43% in assay [1] and -39.1% in assay [2].
